hgDAF12 agonist: H. glycines DAF-12 receptor agonists, primary screen, cell-based, luminescence, HEK293, GAL4 fusion, UAS-luciferase; HEK293 GAL4-hgDAF12 UAS-luciferase reporter, agonist luminescence; normalized to butyrate control; Nuclear hormone receptor DAF-12 (Heterodera glycines), GAL4 fusion; activation, % at 6.8 µM; 1.8% of 370,000 active; AID 687014, 2013;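 active = activation above a cutoff set at the mean of all screened compounds plus 3 SD, cut at about 10% in these data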;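 note: 0% = DMSO wells and 100% = sodium butyrate wells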
ssDAF12 agonist: S. stercoralis DAF-12 nuclear receptor activators, primary screen, cell-based, luminescence, HEK293, GRIP1 co-expression, lit1-tk-luc. HEK293 ssDAF-12/GRIP1 lit1-tk-luc reporter; % of 3 µM dafachronic acid response. activation, % at 6.8 µM. 1% of 370,000 active. AID 652126, 2013;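 active = activation above the mean over all tested compounds plus 3 SD, cut at about 0.9% in these data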;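 note: 0% = DMSO-only wells and 100% = 3 µM delta7-dafachronic acid wells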
hcDAF12 agonist: H. contortus DAF-12 nuclear receptor activators, primary screen, cell-based, luminescence, HEK293, lit1-tk-luc reporter; HEK293 hcDAF-12 lit1-tk-luc reporter; 0% DMSO, 100% Δ7-dafachronic acid; 1.4% of 370,000 active; activation, % at 6.8 µM;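 active = activation above the mean of all tested compounds plus 3 SD, cut at about 5.5% in these data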;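 note: 100% = response to 3 µM Δ7-dafachronic acid high control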
AHR act: AHR activators, primary screen, cell-based, luminescence, luciferase reporter, human | Aryl hydrocarbon receptor (Homo sapiens), P35869 | AHR-responsive luciferase reporter cells | activation, % at 5 µM | 2.5% of 320,000 active | AID 2796, 2010; in the data active = activation above about 47%;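 note: 0% = vehicle wells and 100% = reference agonist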
DAX1 inh-1: DAX1 (NR0B1) inhibitors, primary screen, cell-based, HEK293, Gal4-DAX1, luciferase luminescence | HEK293 Gal4-DAX1 luciferase reporter | inhibition, % at 6.75 µM | 0.99% of 340,000 active;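 active = inhibition above the mean over all tested compounds plus 3 SD, cut at about 4.2% in these data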;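 note: 0% = DAX1-transfected cells with DMSO and 100% = empty-vector control cells with DMSO; inhibition shows as a rise in luminescence from relieved DAX1 repression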
Target sequence (P51843 207-470 limits assumed): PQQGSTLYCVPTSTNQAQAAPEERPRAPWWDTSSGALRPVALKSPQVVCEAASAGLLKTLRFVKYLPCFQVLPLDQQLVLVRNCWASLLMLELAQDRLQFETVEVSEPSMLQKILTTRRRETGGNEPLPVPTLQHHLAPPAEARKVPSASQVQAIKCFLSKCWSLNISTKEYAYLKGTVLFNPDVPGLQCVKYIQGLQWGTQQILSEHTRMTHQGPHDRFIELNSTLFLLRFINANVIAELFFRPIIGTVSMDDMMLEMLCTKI
DAX1 inh-2: DAX1 (NR0B1) inhibitors on StAR promoter, primary screen, cell-based, luminescence, SF-1 (NR5A1), full-length DAX-1; HEK293T StAR-luciferase reporter, SF-1/DAX-1 repression relief; inhibition, % at 6.8 µM; 1.1% of 370,000 active;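 active = inhibition above the mean over all tested compounds plus 3 SD, cut at about 3.6% in these data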;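 note: 0% = DAX-1 cells with DMSO and 100% = cells lacking DAX-1 with DMSO; higher inhibition means more luminescence from relief of DAX-1 repression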
hgDAF12 conf: H. glycines DAF-12 receptor agonists, confirmation, cell-based, luminescence, HEK293, GAL4-LBD fusion; shares compounds with hgDAF12 agonist; HEK293 GAL4-hgDAF12 luciferase reporter, agonist mode; percent of butyrate response; activation, % at 6.8 µM; 80% of 3,300 active;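 active = mean activation over triplicate wells above the hit cutoff derived from the earlier primary screen, cut at about 11% in these data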;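 note: 0% = DMSO low control and 100% = 2 mM sodium butyrate high control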
LXR ag 2: LXR agonists, Gal4 luciferase reporter, confirmation, counter-screen for hgDAF-12 agonist project, cell-based, luminescence, HEK293, H. glycines campaign; shares compounds with hgDAF12 agonist; 24 h; activation, % at 6.8 µM; 3,300 tested, under 10 active; AID 743051, 2013;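 active = mean activation of the triplicate above a set limit carried over from the primary screen, none filed active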
* hit, by the source's call; . = no result given. Sampled rows, rich in hits. Any-hit rate of the full collection: about 5.7%.

SMILES	hgDAF12 agonist	ssDAF12 agonist	hcDAF12 agonist	AHR act	DAX1 inh-1	DAX1 inh-2	hgDAF12 conf	LXR ag 2
COC(=O)c1sc2nc3c(cc2c1N)COC(C)(C)C3	16.5*	0.1	2.5	0.9	1.4	4.0*	16.9*	0.7
Cc1cccc(N(C(=O)CNC(=O)c2ccco2)C(C(=O)NCC2CCCO2)c2ccccc2)c1 (stereo not given)	-5.6	-1.4	-3.0	-0.5	-0.1	-1.0	.	.
Cc1ccc([C@@H]2CC(=O)[C@@H]3CN(S(=O)(=O)c4ccc(C)cc4)[C@H](c4ccc(Cl)cc4)C[C@@H]3N2S(=O)(=O)c2ccc(C)cc2)cc1	1.7	-0.6	0.0	.	-0.3	-1.3	.	.
COc1cccc2c1C(=O)O/C2=C/c1ccc2c(c1)OCO2	16.3*	1.2*	4.6	21.0	3.5	3.6	14.3*	1.2
O=C(NCC1CCCO1)c1sc2ccccc2c1Cl (stereo not given)	13.8*	-1.2	2.6	0.9	2.5	3.2	10.4	0.5
Nc1[nH]c(C(=O)c2ccccc2)c(-c2ccc(Cl)cc2)c1C(=O)c1c[nH]c2cc(F)ccc12	1.8	0.3	2.4	.	.	2.0	.	.
O=C(Nc1ccc2c(c1)OCO2)N1CCN(Cc2ccco2)CC1	20.3*	0.7	3.9	39.1	0.0	3.0	13.8*	0.5
CCN(CC)CCOC(=O)c1ccc(NC(=O)/C=C/c2cccs2)cc1	-0.7	-1.8	0.7	-2.3	-0.2	0.0	.	.
CCCn1c(N)c(N(CCOC)C(=O)CSc2c(Cl)cccc2Cl)c(=O)[nH]c1=O	-0.3	-1.8	-1.3	-0.9	0.1	-0.3	.	.
CCCN(CCC)CC(O)Cn1cc(/C=C/C(=O)c2cccs2)c2ccccc21 (stereo not given)	26.5*	-0.7	4.7	5.0	-0.8	0.5	-0.2	0.0
O=C(O)c1ccc2c(c1)C(=O)N(c1cccc(-c3nc4ccccc4s3)c1)C2=O	15.6*	-0.9	0.1	9.7	0.6	1.1	3.1	0.1
CCOc1ccc(C(=O)Nc2cc(C)on2)cc1	14.2*	-0.7	2.5	7.8	0.3	2.3	14.5*	0.7
Cc1ccc(C(O)(COC(=O)C(C)C)COC(=O)C(C)C)c(O)c1	1.4	-1.4	-1.1	-0.2	0.6	0.4	.	.
CCOC(=O)c1ccc(NC(=O)/C=C/c2cccs2)cc1	18.6*	-0.4	2.2	1.0	-0.1	1.0	9.1	0.3
CCCn1c(/N=C/c2ccc3c(c2)OCO3)nc2ccccc21	-0.2	-1.6	-1.2	-1.3	0.5	0.0	.	.
COc1ccc(N2CCN(C(=O)C3CCCN3S(=O)(=O)c3cccc4nsnc34)CC2)cc1 (stereo not given)	.	.	.	0.7	0.7	.	.	.
Cc1[nH][nH]c(=O)c1N=Nc1ccc(S(N)(=O)=O)cc1	-6.3	-1.6	-1.1	1.9	.	-0.6	.	.
CC(C)(C)c1cccc(N/C(=C\C(=O)c2ccccc2)c2ccccc2)c1	3.4	-0.8	2.2	.	.	0.8	.	.
c1cc2c3c(cccc3c1)NC(c1ccc3c(c1)OCO3)N2	1.5	0.1	4.5	23.4	0.9	-0.1	.	.
O=C(c1ccc(Cl)s1)N1CCCC1	-1.6	-0.2	-0.3	-2.1	2.5	-0.3	.	.
CCOC(=O)C1=C(C)Nc2ncnn2C1c1c[nH]c2ccccc12 (stereo not given)	2.6	0.6	4.2	15.8	0.1	1.2	.	.
Cc1ccn(-c2ccc(NC(=O)c3cccs3)cc2)n1	17.4*	0.1	4.9	-4.9	0.0	2.9	17.2*	0.9
CCOc1ccc(C(=O)Nc2ccc3[nH]ncc3c2)cc1	15.8*	0.5	5.5	46.5	-1.5	2.0	14.9*	0.8
COc1cccc(NC(=O)Nc2ccc3nsnc3c2)c1	14.0*	-0.2	1.1	4.0	2.4	1.5	11.0*	0.5
CC1=CC(=C2C(=O)c3ccccc3C2=O)C=C(C)N1Cc1ccco1	15.7*	-0.5	3.4	10.7	2.2	2.8	12.7*	0.6
SMILES	hgDAF12 agonist	ssDAF12 agonist	hcDAF12 agonist	AHR act	DAX1 inh-1	DAX1 inh-2	hgDAF12 conf	LXR ag 2
CCOC(=O)[C@@H]1[C@H]2COc3cc(OC)ccc3[C@@H]2N2C(=O)N(c3ccccc3)C(=O)[C@@]12C	0.9	-1.2	-0.5	0.6	0.0	1.8	.	.
O=C(NCC1CCCO1)c1cc(-c2ccc(F)cc2)no1 (stereo not given)	18.4*	0.4	4.0	12.0	2.2	2.1	19.1*	0.1
CCc1ccc(NC(=O)c2ccccc2SC)cc1	15.9*	0.6	1.4	37.0	2.0	2.6	3.6	0.3
O=c1oc2cc(O)ccc2cc1S(=O)(=O)c1ccccc1	-0.8	-0.8	-0.5	1.4	0.4	-0.2	.	.
OC[C@H]1O[C@@H](c2nc3ccc(-c4nc(-c5ccc(Br)cc5)no4)cc3[nH]2)C[C@@H]1O	13.6*	0.1	4.3	.	.	4.4*	9.4	0.8
COc1cc(/C=C\C(=O)OCn2nnc3ccccc3c2=O)cc(OC)c1OC	-3.0	-1.7	-2.5	-0.5	1.7	-0.7	.	.
CCCC(=O)Nc1cc(=O)n(C)c(=O)n1C	-0.6	-1.8	-0.6	2.7	1.5	-0.1	.	.
Cc1ccc(-c2nc3c(C)cc(Br)cn3c2Cc2ccccc2C(F)(F)F)cc1	0.3	-0.7	0.6	.	.	1.0	.	.
Nc1nc2c(Cl)cc(Cl)cc2s1	0.8	-1.6	0.8	8.0	-0.7	-1.2	.	.
C/C(CC(=O)Nc1cccc(Cl)c1Cl)=N\NC(=O)c1ccccc1N	13.5*	0.4	4.9	29.0	4.2*	2.4	3.0	0.2
Cc1c(NS(=O)(=O)c2ccc(NCCN3CCOCC3)c([N+](=O)[O-])c2)c(=O)n(-c2ccccc2)n1C	-1.3	-0.7	-2.0	1.7	-0.4	-0.2	.	.
CCOc1ccc(-n2c(SCC(=O)c3ccc4ccccc4c3)nnc2-c2ccc(OC)cc2)cc1	-0.4	-1.4	0.4	.	.	-0.5	.	.
Cc1csc(NC(=O)Nc2cccc(Cl)c2)n1	17.2*	0.2	3.6	22.7	1.1	1.7	13.7*	0.6
O=C(Nc1ccon1)c1ccc(N2CCCCC2)c([N+](=O)[O-])c1	15.3*	0.2	3.0	33.6	2.0	2.1	16.9*	1.0

From PubChem BioAssay
